# High-throughput results: PubChem, several laboratories
# CHT PAM = allosterically activates the human high affinity choline transporter. Q9GZV3. CHT-expressing cells, membrane potential dye, choline EC20; active compounds read high; LV-AA mutant CHT in HEK293 cells. B-score at 10 µM. 0.49% of 310,000 active;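 active = initial fluorescence not abnormally high and integrated response B-score, plate-corrected, over 3 SD above library mean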
# AI-2 QS mod = Vibrio harveyi AI-2 quorum sensing modulation; Vibrio harveyi JMH597 AI-2 luminescence/OD600 ratio, 9 h; active compounds read low; strain lacks LuxN and CqsS sensors; 0 = neutral-control median; activity change, % at 7.5 µM; 0.4% of 300,000 active; in the data active = activity change below about -75%, passing the limit was not always enough; inconclusive = no clear call, values can overlap the other calls;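 also: luminescence divided by OD600 gain over 9 h not by final OD600 alone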
# PREPL inh = human PREPL enzyme inhibition | Q4J6C6 | recombinant PREPL, fluorescence polarization activity-based probe | inhibition, % at 5.96 µM | 0.68% of 320,000 active; in the data active = inhibition above about 43%;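 also: 0% = enzyme with DMSO and 100% = wells lacking enzyme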
# ALR inh = human ALR oxidase inhibition via reduced H2O2. P55789. purified ALR, DTT oxidation, H2O2 HRP-luminol luminescence. inhibition, % (test concentration not listed). 3.8% of 290,000 active. AID 485317;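 active = mean replicate inhibition above about 79%, with every replicate also reaching it, limit read from the data; inconclusive = only one of the two criteria met; inactive = mean below limit and not every replicate reaching it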
# Target sequence (P55789 whole entry, looked up): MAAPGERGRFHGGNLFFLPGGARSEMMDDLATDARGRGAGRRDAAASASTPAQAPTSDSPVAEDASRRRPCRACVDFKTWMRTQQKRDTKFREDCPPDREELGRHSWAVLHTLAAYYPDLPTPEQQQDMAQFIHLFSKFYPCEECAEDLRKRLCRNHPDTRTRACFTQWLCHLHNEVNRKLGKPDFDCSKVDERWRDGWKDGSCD
# CHT block = human CHT choline transport inhibition; B-score at 10 µM; 0.86% of 310,000 active; CHT-expressing cells, membrane potential dye, choline response; active compounds read low; Q9GZV3;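 active = B-score over 3 SD under the library average, and starting fluorescence ratio not unusually high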;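 also: choline stimulus applied at its EC90 after an EC20 pre-addition; B-score computed on integrated fluorescence ratio after choline addition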
# An asterisk follows results filed as active; i = inactive; ? = inconclusive; nt = not tested or not shown. In the library only some 5% were active in any assay of this set; here they are far more common.
SMILES,CHT PAM,AI-2 QS mod,PREPL inh,ALR inh,CHT block
COc1ccc(-c2cc(=O)c3c(O)c(OC)c(O)cc3o2)cc1,i,31,-23,-12,i
Cc1nn2c(NCCCN(C)C)c3c(nc2c1-c1ccccc1)CCCC3,i,28,30,97*,i
COc1ccc(CN(CC(=O)NC(C)C)C(=O)CCC(=O)Nc2nccs2)cc1,i,3,9,-8,i
CCOc1cccc(C=NNc2ccc(S(=O)(=O)Nc3ccccc3C(=O)O)cc2[N+](=O)[O-])c1O,nt,nt,27,57,nt
CCn1c(C)nc2cc(C(=O)N/N=C/c3ccc(OC)cc3)ccc21,i,24,-9,2,i
Cn1c(N/N=C\c2cccc(O)c2)cc(=O)n(C)c1=O,i,27,-3,-25,i
COc1ccccc1-c1nnc2n1N=C(c1ccc(O)c(O)c1)CS2,i,14,16,99*,i
Cc1nccn1CC(=O)c1ccc(O)c(O)c1,nt,nt,0,87*,nt
O=C(Nc1ccccc1C(=O)Nc1ccncc1)c1cccc([N+](=O)[O-])c1,i,6,4,4,i
COc1ccccc1N1CCN(CCN(C(=O)c2ccc(F)cc2)c2ccccn2)CC1,i,nt,2,94*,i
Cc1cc(SCc2ccccc2Cl)nc(=O)[nH]1,i,9,-1,94*,i
S=c1[nH]ncn1/N=C/c1ccc(Br)cc1,i,24,4,98*,i
O=C(CNS(=O)(=O)c1ccccc1F)Nc1ccc(N2CCOCC2)cc1,i,26,8,94*,i
Nc1cc(=O)[nH]c(SCc2cccc3ccccc23)n1,i,3,9,99*,i
O=C(COC(=O)/C=C/c1cccc(Cl)c1)Nc1cccc(S(=O)(=O)NC2=NCCC2)c1,nt,nt,17,0,nt
N#Cc1ccc(Nc2ccccc2)c(N)c1,i,19,11,98*,i
COc1ccc(/C=N/NC(=O)c2[nH]c3ccc(C)cc3c2-c2ccccc2)c(C(=O)O)c1OC,i,10,9,99*,i
COc1ccccc1NC(C)C(=O)Nc1ccc(C(C)=O)cc1 (centres undefined),i,2,2,99*,i
CC(C)(C)NC(=O)CSc1nc(Cc2ccccc2)nc2ccccc12,i,-1,-12,98*,i
COc1cccc(-c2nc(C=O)cs2)c1,i,31,13,-4,-5*
COc1cc(CNC(C)c2ccccc2)cc(Cl)c1OCC(=O)Nc1ccccc1 (centres undefined),i,2,1,nt,i
COc1c(OC)c(O)c2c(=O)cc(-c3c(O)cccc3O)oc2c1OC,i,42,22,97*,i
S=C(NC1CCCCC1)NN(c1ccccc1)c1ccccc1,i,20,8,6,i
c1ccc(Nc2ccccc2Nc2ccccn2)nc1,i,-4,16,89*,i
Cc1ccc(C(=O)N2CCN(c3cccc(Cl)c3)CC2)cc1C,i,8,19,-7,i
SMILES,CHT PAM,AI-2 QS mod,PREPL inh,ALR inh,CHT block
CC(C)c1ccc2oc(=O)cc(CN3CCOCC3)c2c1,i,-6,31,-2,i
CSc1nc(-c2ccco2)nn1C(=O)c1ccccc1,i,24,6,1,i
CC(OC(=O)c1cc(S(=O)(=O)N2CCOCC2)ccc1Br)C(=O)N1CCOCC1 (centres undefined),nt,nt,0,-14,nt
O=C(CSCc1ccccc1)N1CCN(S(=O)(=O)c2cccc(F)c2)CC1,i,10,10,-4,i
Cc1ccc(-c2nc3cnccn3c2Nc2ccc3c(c2)OCCO3)o1,i,47,17,99*,i
Brc1cccc(-c2n[nH]c(-c3ccccc3)n2)c1,i,-6,-6,8,i
c1ccc(COc2ccc(CNCc3cccnc3)cc2)cc1,i,13,2,0,i
CC(C)N(C)C(=O)c1ccc(OC2CCN(CCc3ccccc3)CC2)cc1,i,12,24,nt,i
Nc1ccccc1C(=O)NCc1ccc(Cl)cc1,i,-32,7,-16,i
Cc1ccc(-c2cc(C(=O)Nc3ccc(S(=O)(=O)Nc4onc(C)c4C)cc3)c3ccccc3n2)cc1,i,29,1,98*,i
CN=c1scc(-c2cccs2)n1/N=C/c1ccc(O)c(O)c1O,i,12,31,99*,i
O=c1cc(-c2ccccc2)[nH]n1-c1nc2ccccc2[nH]1,i,28,-1,45,i
CC(=O)Nc1ccc(OCc2nnc(-c3ccc(Cl)cc3)o2)cc1,i,9,3,3,i
CN1C(=O)c2ccccc2NC(=O)[C@]12O[C@@H]2c1cccc(O)c1,i,9,14,99*,i
COc1ccc([C@@H](C)NC(=O)CCc2nnc(-c3cc(C)on3)o2)cc1,i,7,10,-3,i
COc1cc(/C=N/NC(=O)c2ccc(=O)[nH]n2)ccc1O,i,28,-4,99*,i
CC(C)N1C(=O)C2C(c3ccccc3O)NC(C)(C(=O)O)C2C1=O (centres undefined),i,19,-5,89*,i
O=C(NC1CCSc2ccccc21)c1ccc([N+](=O)[O-])cc1 (centres undefined),i,18,0,-23,i
O=C1COc2ccc(C(=O)COC(=O)c3ccc(S(=O)(=O)C(F)F)cc3)cc2N1,i,-94*,12,-6,i
Oc1[nH]c2ccccc2c1C=NCC1CCCO1 (centres undefined),i,-1,10,98*,i
COc1ccc(SCC(=O)c2cc(C)c(OC(=S)N(C)C)c(C)c2)cc1,i,31,4,92*,i
COc1ccc(NCc2ccc([N+](=O)[O-])s2)c(OC)c1,i,nt,20,98*,i
CC(C)[C@H]1C(=O)Nc2ccccc2N1C(=O)N[C@@H](Cc1ccccc1)C(=O)N[C@@H](Cc1ccccc1)C(=O)O,i,9,17,nt,i
Oc1ccccc1-c1n[nH]c(=S)n1Cc1ccccc1,i,2,-1,24,i
Cc1ccc(CN2CCN(Cc3cn(C(C)C)c4ccccc34)CC2CCO)o1 (centres undefined),i,11,13,-7,i
SMILES,CHT PAM,AI-2 QS mod,PREPL inh,ALR inh,CHT block
COc1cc(-c2nnc3sc(-c4ccncc4)nn23)cc(OC)c1OC,i,12,4,-3,i
CCCn1c(SCC(=O)Nc2ccc(F)c(Cl)c2)nc(O)cc1=O,nt,nt,-1,nt,nt
O=C(NCc1ccccn1)c1cccc(S(=O)(=O)Nc2ccc(SC(F)F)cc2)c1,i,39,-1,98*,i
NC(=O)C(c1ccc(Cl)cc1)c1ccc(Sc2ccc(Cl)cc2)nn1 (centres undefined),i,-83*,21,-8,i
CC(=O)c1sc(NC(=O)CCN2C(=O)c3ccccc3C2=O)nc1C,i,-65,-6,-3,i
N#Cc1sc2nc(N3CCCCC3)c3c(c2c1N)CCCC3,i,20,19,98*,i
